Laboratory results published in the supplement of paper PMC9492666.
Structures can show the parent of a compound that is named as a salt.

How the values were obtained:
Settings in all cases: 72 h
HCC1937 [1] = assay: relative cell viability, compound alone, vs DMSO (fraction of DMSO control); higher = less growth inhibition
MDA-MB-231 [2] = assay: as above
HCC1937 [3] = assay: relative cell viability, compound + RSL3, vs DMSO (fraction of DMSO control); higher = less growth inhibition
MDA-MB-231 [4] = assay: as above
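Throughout, for relative cell viability, compound + RSL3, vs DMSO: breast cancer cell viability read out with the CCK-8 kit after co-treatment of each compound with the ferroptosis inducer RSL3.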
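Throughout, for relative cell viability, compound alone, vs DMSO: viability read out with the CCK-8 kit in 96-well plates, screening a set of 303 compounds acting on lipid metabolism targets.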

COc1cc(F)c(C(C)C)cc1-c1ccc(C(F)(F)F)cc1CN1C(=O)O[C@H](c2cc(C(F)(F)F)cc(C(F)(F)F)c2)[C@@H]1C [Anacetrapib]
relative cell viability (HCC1937 [1]): 0.72
relative cell viability (MDA-MB-231 [2]): 0.877

CCN(CC)C(=O)N1CCN(C)CC1 [Diethylcarbamazine citrate]
relative cell viability (HCC1937 [1]): 0.699
relative cell viability (MDA-MB-231 [2]): 0.856

CC[C@H](C)C(=O)O[C@H]1C[C@H](O)C=C2C=C[C@H](C)[C@H](CC[C@@H](O)C[C@@H](O)CC(=O)O)[C@H]21 [Pravastatin sodium] + COC(=O)c1ccc([C@H]2c3[nH]c4ccccc4c3C[C@H](C(=O)OC)N2C(=O)CCl)cc1 [RSL3]
relative cell viability (HCC1937 [3]): 0.77
relative cell viability (MDA-MB-231 [4]): 0.606

COc1ccc(-n2c(SCCCN3C(=O)c4cccc5cccc(c45)C3=O)nnc2-c2ccncc2)cc1 + COC(=O)c1ccc([C@H]2c3[nH]c4ccccc4c3C[C@H](C(=O)OC)N2C(=O)CCl)cc1 [RSL3]
relative cell viability (HCC1937 [3]): 0.324
relative cell viability (MDA-MB-231 [4]): 0.56

CCOC(=O)c1c(NC(=O)CN2CCN(C(=O)c3ccco3)CC2)sc2c1CCC2 + COC(=O)c1ccc([C@H]2c3[nH]c4ccccc4c3C[C@H](C(=O)OC)N2C(=O)CCl)cc1 [RSL3]
relative cell viability (HCC1937 [3]): 0.384
relative cell viability (MDA-MB-231 [4]): 0.476

O=S(=O)(Nc1ccc(C(O)(C(F)(F)F)C(F)(F)F)cc1)c1cccs1
relative cell viability (HCC1937 [1]): 1.1
relative cell viability (MDA-MB-231 [2]): 1.03

CN(C)C(=N)NC(=N)N [Metformin] + COC(=O)c1ccc([C@H]2c3[nH]c4ccccc4c3C[C@H](C(=O)OC)N2C(=O)CCl)cc1 [RSL3]
relative cell viability (HCC1937 [3]): 0.335
relative cell viability (MDA-MB-231 [4]): 0.542

C[C@H](CCOc1cccc(CC(=O)O)c1)N(Cc1cccc(C(F)(F)F)c1Cl)CC(c1ccccc1)c1ccccc1 + COC(=O)c1ccc([C@H]2c3[nH]c4ccccc4c3C[C@H](C(=O)OC)N2C(=O)CCl)cc1 [RSL3]
relative cell viability (HCC1937 [3]): 0.318
relative cell viability (MDA-MB-231 [4]): 0.532
